Source: the supplement of paper PMC10849652
The full data set covers some 8,800 targets. This sample favours those with a hit. About 0.5% of all pairs of compound and target were hits. Values without a mark were called inactive.

Legend:
Assay in all cases: log2 fold change, soluble protein after heating vs DMSO (PISA); higher = thermal stabilisation; K562 lysate, 10 uM; active = over 0.2 and 3.5 SD of the protein, either way, in both replicates (recomputed)
[1] = compound: C#Cc1cccc(Nc2ncnc3cc(OCCOC)c(OCCOC)cc23)c1 [erlotinib]
Procedure, shortened: (§1)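 Soluble protein was defined as the supernatant remaining after 21,000xg for 90 min, following pooling of heated aliquots and adjustment to 0.5% NP-40 at 4°C. Before that, crude K562 extract at 1 mg/mL protein in PBS pH 7.4 with 1 mM MgCl2 was treated with 10 μM compound for 30 min and heated for 3 min across 48°C-58°C. Quantification used TMTpro 16plex LC-MS/MS with channel sums equalised, and values are log-two fold changes in thermal stability relative to solvent controls from duplicates.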

[2] = compound: C/C(=N\NC(=O)C1=CC(=CC=C1)S(=O)(=O)N2CCOCC2)/C3=C(C=CC(=C3)Cl)O
Procedure, shortened: as §1

[3] = compound: C1=CC(=CC=C1C2=NC3=C(N2)C=C(C=C3)C(=O)N)OC4=CC=C(C=C4)Cl
Procedure, shortened: as §1

[4] = compound: C1=CC2=C(C=CC(=C2)/C=C\3/C(=O)NC(=NCC4=CC=CS4)S3)N=C1
Procedure, shortened: as §1

[5] = compound: C1=CC2=NC=CN=C2C=C1/C=C/3\C(=O)NC(=O)S3
Procedure, shortened: as §1

[6] = compound: C1=CC=C(C=C1)C2=NC(=C(N2)C3=CC=NC=C3)C4=CC(=C(C=C4)Cl)O
Procedure, shortened: as §1

[7] = compound: C1=CC=C2C(=C1)C3=NNC4=CC=CC(=C43)C2=O
Procedure, shortened: as §1

[8] = compound: C1CCN(C1)C(=O)NC2=CC=CC(=C2)NC3=NC=C(C(=N3)NCCC4=CN=CN4)Br
Procedure, shortened: as §1

[9] = compound: C1CN(CCC1(CC2=CC=C(C=C2)Cl)N)C3=NC=NC4=C3C=CN4
Procedure, shortened: as §1

[10] = compound: C1COCCN1CCN2C3=CC=CC=C3N=C2NC(=O)C4=CC(=CC=C4)[N+](=O)[O-] [IRAK-1-4 Inhibitor I]
Procedure, shortened: as §1

[11] = compound: C=CC(=O)N1CCC[C@@H](n2nc(-c3ccc(Oc4ccccc4)cc3)c3c(N)ncnc32)C1 [ibrutinib]
Procedure, shortened: as §1

[12] = compound: CC(=O)c1cnc2ccc(-c3cc(Cl)c(O)c(Cl)c3)nc2c1N[C@H]1CC[C@H](CN(C)C)CC1
Procedure, shortened: as §1

[13] = compound: CC(C)(C)Cn1c(N)nc2ccc(-c3[nH]c(C(C)(C)C)nc3-c3ccc(F)cc3)nc21 [ralimetinib]
Procedure, shortened: as §1

[14] = compound: CC(C)(O)CC(=O)NCCn1ccc2ncnc(Nc3ccc(Oc4cccc(C(F)(F)F)c4)c(Cl)c3)c21
Procedure, shortened: as §1

[15] = compound: CC(C)C1=C2N=C(C=C(N2N=C1)NCC3=CC=CC=C3)NCCCCCCN
Procedure, shortened: as §1

[16] = compound: CC1=C(C(CC(=O)N1)C2=CC=C(C=C2)C(F)(F)F)C(=O)NC3=C(C=C4C(=C3)C=NN4)F
Procedure, shortened: as §1

[17] = compound: CC1=C(C2=C(C=C1)C(=O)C3=CC=CC=C3N2CCCN)C
Procedure, shortened: as §1

[18] = compound: CC1=C(C=C(C=C1)NC(=O)C2=CC(=CC=C2)C(C)(C)C#N)NC3=CC4=C(C=C3)N=CN(C4=O)C
Procedure, shortened: as §1

[19] = compound: CC1=C(C=C(C=C1)NC(=O)C2=CC(=CC=C2)N(C)C)NC(=O)C3=CC=C(C=C3)O
Procedure, shortened: as §1

[20] = compound: CC1=CC=C(C=C1)SC2=C3C=C(SC3=CN=C2)C(=O)N
Procedure, shortened: as §1

Chain of UniProt Q13042 (Q13042 whole entry, looked up): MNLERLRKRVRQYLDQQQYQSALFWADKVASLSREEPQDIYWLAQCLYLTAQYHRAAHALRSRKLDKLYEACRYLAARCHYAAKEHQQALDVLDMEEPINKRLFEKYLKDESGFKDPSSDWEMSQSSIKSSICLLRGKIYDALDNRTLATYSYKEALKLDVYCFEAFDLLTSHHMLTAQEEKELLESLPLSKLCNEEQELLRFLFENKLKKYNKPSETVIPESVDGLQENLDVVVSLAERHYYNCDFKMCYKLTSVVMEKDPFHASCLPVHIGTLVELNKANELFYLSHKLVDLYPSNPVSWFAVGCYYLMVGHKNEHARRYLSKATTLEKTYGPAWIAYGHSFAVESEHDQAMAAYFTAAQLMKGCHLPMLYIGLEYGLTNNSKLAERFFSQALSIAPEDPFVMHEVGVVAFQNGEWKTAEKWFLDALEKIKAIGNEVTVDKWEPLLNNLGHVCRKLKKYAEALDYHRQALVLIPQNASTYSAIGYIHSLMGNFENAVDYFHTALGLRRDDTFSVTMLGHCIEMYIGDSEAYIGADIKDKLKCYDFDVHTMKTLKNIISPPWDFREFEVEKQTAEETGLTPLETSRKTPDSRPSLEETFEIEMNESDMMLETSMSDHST
Chain of UniProt Q8IWY9 (Q8IWY9 whole entry, looked up): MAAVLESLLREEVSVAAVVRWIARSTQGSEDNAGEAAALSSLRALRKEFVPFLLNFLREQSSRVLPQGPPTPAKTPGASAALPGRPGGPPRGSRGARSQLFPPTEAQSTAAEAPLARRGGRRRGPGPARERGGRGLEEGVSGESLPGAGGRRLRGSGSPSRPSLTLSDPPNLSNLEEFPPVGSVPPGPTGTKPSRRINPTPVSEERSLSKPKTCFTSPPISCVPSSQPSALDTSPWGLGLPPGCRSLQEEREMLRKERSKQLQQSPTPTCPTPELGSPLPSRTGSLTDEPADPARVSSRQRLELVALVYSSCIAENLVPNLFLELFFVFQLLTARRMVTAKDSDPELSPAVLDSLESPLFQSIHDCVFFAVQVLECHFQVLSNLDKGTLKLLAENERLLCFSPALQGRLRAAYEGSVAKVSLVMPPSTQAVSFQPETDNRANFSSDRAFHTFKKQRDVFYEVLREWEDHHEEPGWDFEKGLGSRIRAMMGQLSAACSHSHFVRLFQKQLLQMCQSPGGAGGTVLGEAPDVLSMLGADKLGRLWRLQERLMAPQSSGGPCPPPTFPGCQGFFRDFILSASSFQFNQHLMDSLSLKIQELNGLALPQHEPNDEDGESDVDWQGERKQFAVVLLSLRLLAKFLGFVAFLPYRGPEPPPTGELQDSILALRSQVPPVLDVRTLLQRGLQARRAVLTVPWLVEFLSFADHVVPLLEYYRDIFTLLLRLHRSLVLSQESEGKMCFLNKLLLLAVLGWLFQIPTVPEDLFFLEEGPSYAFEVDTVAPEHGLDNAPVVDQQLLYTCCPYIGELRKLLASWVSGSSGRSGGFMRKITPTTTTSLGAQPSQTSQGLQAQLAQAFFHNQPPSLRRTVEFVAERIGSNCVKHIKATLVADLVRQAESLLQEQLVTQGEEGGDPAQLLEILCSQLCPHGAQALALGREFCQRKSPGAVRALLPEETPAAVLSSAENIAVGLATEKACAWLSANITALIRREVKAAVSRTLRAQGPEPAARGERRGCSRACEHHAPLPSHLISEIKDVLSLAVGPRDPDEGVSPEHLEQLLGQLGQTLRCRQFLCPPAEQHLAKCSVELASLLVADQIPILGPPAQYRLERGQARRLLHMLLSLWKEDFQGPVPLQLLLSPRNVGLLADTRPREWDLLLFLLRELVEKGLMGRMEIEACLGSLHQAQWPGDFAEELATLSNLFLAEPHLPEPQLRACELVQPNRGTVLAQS
Chain of UniProt Q9NSG2 (Q9NSG2 whole entry, looked up): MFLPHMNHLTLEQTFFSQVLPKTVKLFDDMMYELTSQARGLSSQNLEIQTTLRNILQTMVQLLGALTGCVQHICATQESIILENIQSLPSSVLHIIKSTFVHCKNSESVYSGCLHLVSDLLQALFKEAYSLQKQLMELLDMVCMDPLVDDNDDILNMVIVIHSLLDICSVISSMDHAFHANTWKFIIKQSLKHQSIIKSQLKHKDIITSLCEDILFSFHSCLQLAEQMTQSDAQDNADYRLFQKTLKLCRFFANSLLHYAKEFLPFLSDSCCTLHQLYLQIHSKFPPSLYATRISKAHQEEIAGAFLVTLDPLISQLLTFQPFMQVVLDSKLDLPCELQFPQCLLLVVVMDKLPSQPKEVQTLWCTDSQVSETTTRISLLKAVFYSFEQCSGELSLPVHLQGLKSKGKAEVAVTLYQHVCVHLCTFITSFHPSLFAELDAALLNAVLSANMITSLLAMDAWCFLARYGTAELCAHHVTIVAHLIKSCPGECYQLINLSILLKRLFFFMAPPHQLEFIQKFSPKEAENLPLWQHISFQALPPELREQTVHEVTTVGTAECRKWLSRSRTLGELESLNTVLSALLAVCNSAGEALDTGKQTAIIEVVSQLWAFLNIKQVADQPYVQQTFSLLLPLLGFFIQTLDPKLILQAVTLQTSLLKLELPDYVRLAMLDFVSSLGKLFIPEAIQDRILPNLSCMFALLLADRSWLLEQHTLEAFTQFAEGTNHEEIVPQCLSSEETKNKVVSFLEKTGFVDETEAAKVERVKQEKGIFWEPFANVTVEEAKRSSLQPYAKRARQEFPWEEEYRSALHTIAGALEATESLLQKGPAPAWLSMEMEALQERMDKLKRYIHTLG
Chain of UniProt P22676 (P22676 whole entry, looked up): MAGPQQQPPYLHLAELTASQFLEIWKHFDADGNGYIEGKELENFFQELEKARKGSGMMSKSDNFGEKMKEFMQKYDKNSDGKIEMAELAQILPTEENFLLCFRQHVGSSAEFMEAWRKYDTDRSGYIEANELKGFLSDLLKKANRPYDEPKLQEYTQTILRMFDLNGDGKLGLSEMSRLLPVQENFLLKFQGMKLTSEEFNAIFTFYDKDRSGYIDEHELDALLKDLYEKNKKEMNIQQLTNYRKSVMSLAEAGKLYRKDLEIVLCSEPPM
Chain of UniProt Q9ULG6 (Q9ULG6 whole entry, looked up): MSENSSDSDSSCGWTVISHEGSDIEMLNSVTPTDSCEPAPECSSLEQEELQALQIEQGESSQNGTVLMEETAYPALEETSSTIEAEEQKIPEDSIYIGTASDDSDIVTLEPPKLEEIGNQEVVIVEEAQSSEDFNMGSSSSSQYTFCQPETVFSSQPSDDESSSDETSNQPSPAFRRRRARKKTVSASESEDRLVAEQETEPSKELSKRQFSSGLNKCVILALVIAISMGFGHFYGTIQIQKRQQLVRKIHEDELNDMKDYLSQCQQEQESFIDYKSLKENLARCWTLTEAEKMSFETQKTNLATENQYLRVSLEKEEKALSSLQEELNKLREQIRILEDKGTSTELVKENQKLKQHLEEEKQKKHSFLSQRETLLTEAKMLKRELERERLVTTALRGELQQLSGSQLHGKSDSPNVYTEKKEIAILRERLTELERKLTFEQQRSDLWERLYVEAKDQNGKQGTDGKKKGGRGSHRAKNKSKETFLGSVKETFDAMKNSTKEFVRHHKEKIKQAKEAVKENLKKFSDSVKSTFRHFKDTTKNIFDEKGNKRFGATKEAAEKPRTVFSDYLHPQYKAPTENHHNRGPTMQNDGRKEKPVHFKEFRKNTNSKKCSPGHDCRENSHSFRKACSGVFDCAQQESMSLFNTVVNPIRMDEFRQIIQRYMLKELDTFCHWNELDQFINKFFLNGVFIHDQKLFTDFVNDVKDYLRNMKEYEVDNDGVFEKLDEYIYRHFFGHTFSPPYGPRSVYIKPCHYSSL
Chain of UniProt P83916 (P83916 whole entry, looked up): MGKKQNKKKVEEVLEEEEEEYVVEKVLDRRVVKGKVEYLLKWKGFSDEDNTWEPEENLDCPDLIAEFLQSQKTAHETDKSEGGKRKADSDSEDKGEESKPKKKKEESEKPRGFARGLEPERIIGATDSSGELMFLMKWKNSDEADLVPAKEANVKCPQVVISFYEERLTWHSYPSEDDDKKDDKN
Chain of UniProt O00748 (O00748 whole entry, looked up): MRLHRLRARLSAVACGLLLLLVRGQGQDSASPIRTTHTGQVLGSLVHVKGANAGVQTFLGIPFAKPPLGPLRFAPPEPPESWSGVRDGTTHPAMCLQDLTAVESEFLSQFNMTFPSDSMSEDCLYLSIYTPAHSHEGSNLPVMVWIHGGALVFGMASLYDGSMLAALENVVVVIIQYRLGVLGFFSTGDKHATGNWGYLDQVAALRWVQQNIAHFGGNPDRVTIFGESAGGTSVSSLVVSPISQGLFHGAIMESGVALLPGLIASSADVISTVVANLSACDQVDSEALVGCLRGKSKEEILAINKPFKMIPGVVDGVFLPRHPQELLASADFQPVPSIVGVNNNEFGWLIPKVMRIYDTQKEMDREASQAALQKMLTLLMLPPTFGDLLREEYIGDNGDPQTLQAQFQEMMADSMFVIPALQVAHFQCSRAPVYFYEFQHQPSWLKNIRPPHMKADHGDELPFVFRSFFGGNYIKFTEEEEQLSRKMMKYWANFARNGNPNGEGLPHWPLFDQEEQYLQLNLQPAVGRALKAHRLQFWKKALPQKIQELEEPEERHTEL
Chain of UniProt Q9NW68 (Q9NW68 whole entry, looked up): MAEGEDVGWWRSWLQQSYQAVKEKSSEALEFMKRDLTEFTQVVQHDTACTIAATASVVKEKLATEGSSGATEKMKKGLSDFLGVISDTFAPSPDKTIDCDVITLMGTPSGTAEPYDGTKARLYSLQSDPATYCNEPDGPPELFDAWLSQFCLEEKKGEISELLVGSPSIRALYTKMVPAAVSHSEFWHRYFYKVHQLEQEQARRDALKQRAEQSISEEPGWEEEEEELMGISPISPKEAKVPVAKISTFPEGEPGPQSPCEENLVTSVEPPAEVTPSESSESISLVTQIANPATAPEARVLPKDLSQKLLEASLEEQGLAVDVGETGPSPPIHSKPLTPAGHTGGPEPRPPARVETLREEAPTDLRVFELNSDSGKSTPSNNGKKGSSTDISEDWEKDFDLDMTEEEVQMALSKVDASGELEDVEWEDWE

Row | Target | log2 fold change [1] | log2 fold change [2] | log2 fold change [3] | log2 fold change [4] | log2 fold change [5] | log2 fold change [6] | log2 fold change [7] | log2 fold change [8] | log2 fold change [9] | log2 fold change [10] | log2 fold change [11] | log2 fold change [12] | log2 fold change [13] | log2 fold change [14] | log2 fold change [15] | log2 fold change [16] | log2 fold change [17] | log2 fold change [18] | log2 fold change [19] | log2 fold change [20]
1 | CALB2 (UniProt P22676) | 0.021 | 0.045 | -0.04 | -0.103 | -0.077 | 0.02 | 0.043 | 0.056 | 0.065 | 0.08 | 0.085 | 0.016 | 0 | -0.083 | -0.093 | -0.025 | -0.116 | 0.028 | -0.039 | -0.014
2 | CDC16 (UniProt Q13042) | -0.006 | -0.067 | -0.051 | 0.031 | -0.009 | 0.006 | 0.019 | 0.027 | -0.056 | -0.004 | 0.02 | 0.019 | 0.025 | -0.022 | 0.012 | -0.006 | 0.04 | -0.029 | -0.005 | 0.025
3 | CCPG1 isoform 5 (UniProt Q9ULG6) | -0.014 | 0.08 | 0.082 | 0.017 | 0.024 | 0.067 | -0.119 | 0.019 | 0.053 | -0.03 | 0.021 | -0.014 | 0.08 | 0.013 | 0.014 | -0.004 | -0.058 | -0.026 | -0.029 | -0.102
4 | CDAN1 (UniProt Q8IWY9) | 0.006 | -0.01 | 0.048 | -0.025 | -0.012 | -0.04 | -0.063 | -0.001 | 0 | 0.003 | 0.035 | -0.004 | 0 | -0.029 | -0.02 | -0.001 | -0.023 | 0.035 | 0.056 | -0.008
5 | BSDC1 (UniProt Q9NW68) | -0.002 | 0.01 | -0.039 | 0.046 | -0.025 | -0.024 | 0.036 | -0.029 | 0 | 0.059 | 0.048 | 0.008 | -0.004 | -0.023 | 0.062 | 0.038 | 0.01 | 0.022 | -0.047 | 0.011
6 | CBX1 (UniProt P83916) | -0.012 | -0.158 | -0.012 | -0.006 | 0.03 | -0.017 | 0.017 | 0.008 | 0.03 | 0.029 | -0.002 | 0.021 | -0.006 | -0.023 | -0.039 | -0.033 | -0.024 | 0.007 | -0.003 | -0.046
7 | C1orf112 (UniProt Q9NSG2) | -0.053 | 0.015 | 0.079 | -0.008 | -0.057 | 0.026 | 0 | -0.046 | 0.054 | -0.034 | 0.014 | 0.038 | 0.022 | -0.061 | 0.017 | 0.067 | -0.085 | -0.029 | 0.036 | 0.091
8 | C2CD5 isoform 3 (UniProt Q86YS7) | 0.021 | -0.047 | 0.017 | -0.024 | -0.048 | -0.034 | -0.046 | -0.045 | 0.024 | 0.054 | -0.005 | -0.026 | 0.016 | -0.123 | 0.019 | -0.018 | 0.023 | 0.071 | -0.004 | -0.068
9 | ATP2B4 (UniProt P23634) | 0.021 | 0.023 | 0.012 | 0.024 | 0.019 | -0.015 | -0.018 | 0.017 | 0.045 | -0.028 | 0.06 | -0.026 | -0.056 | -0.029 | -0.018 | 0.033 | -0.034 | 0.089 | 0.051 | -0.003
10 | CARD9 (UniProt Q9H257) | 0.035 | -0.024 | -0.029 | -0.02 | -0.024 | -0.009 | 0.033 | 0.015 | -0.003 | 0.017 | -0.034 | 0.037 | 0.014 | -0.029 | 0.019 | -0.022 | -0.027 | -0.005 | -0.008 | -0.038
11 | CEP120 (UniProt Q8N960) | 0.044 | -0.124 | -0.03 | -0.02 | 0.004 | -0.007 | -0.142 | 0.168 | 0.215 | 0.018 | -0.02 | -0.061 | -0.076 | -0.132 | 0.001 | -0.174 | -0.224 | -0.015 | 0.001 | -0.085
12 | CES2 isoform 4 (UniProt O00748) | -0.014 | 0.006 | -0.012 | 0.041 | -0.035 | 0.087 | -0.067 | 0.053 | -0.031 | 0.075 | 0.431 (active) | -0.048 | -0.031 | 0.057 | -0.004 | 0.202 | -0.128 | 0.079 | -0.019 | -0.025
